This passage reports growth results from PubChem BioAssay (NCI).

The panel holds about 83,000 compounds, 20% with a hit somewhere; the sample as a whole holds those more often.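 Note: values are percent growth. 100 is the growth of untreated cells, values between 100 and 0 indicate rising inhibition; between -100 and 0 indicates cell death.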 A number with no mark means an inactive call. Activity calls are given as the source filed them. How the source made its calls: active means growth percent below 10; inactive means the rest.

Among the test systems are SR leukemia; RPMI-8226 leukemia; OVCAR-8 ovarian; OVCAR-5 ovarian; OVCAR-4 ovarian; SK-OV-3 ovarian; OVCAR-3 ovarian; NCI/ADR-RES ovarian; HS 578T breast; IGROV1 ovarian.
Holding throughout (experiment): NCI-60 one-dose screen, 48 h (100 = growth as untreated, 0 = no growth, -100 = all killed)
Holding throughout (conditions): 10 µM unless noted

As to `COc1cc(/C(=C2/O[C@@H]([C@H]3COC(C)(C)O3)[C@H]3OC(C)(C)O[C@@H]23)c2ccc3c(c2)OCO3)cc(OC)c1OC`, the growth is 80.9% in the experiment with SR leukemia; 73.7% with RPMI-8226 leukemia; 4.49% (active) in the experiment on OVCAR-8 ovarian; 59.2% in the experiment with OVCAR-5 ovarian; 58.1% in the experiment with OVCAR-4 ovarian; 63.1% with SK-OV-3 ovarian. Also, the figures for the growth in the experiment on OVCAR-3 ovarian and in the experiment on NCI/ADR-RES ovarian were 74.8% and 44.4%, respectively.

As to `CC(O)CN(CC(C)O)N(CC(C)O)CC(C)O` (centres undefined), the growth was 94.2% in the experiment on SR leukemia; 98.9% with RPMI-8226 leukemia; 97.9% in the experiment on OVCAR-8 ovarian; 101% in the experiment with OVCAR-5 ovarian; 98.2% with OVCAR-4 ovarian; 109% in the experiment with SK-OV-3 ovarian. The growth is 108% with HS 578T breast and 106% in the experiment on NCI/ADR-RES ovarian.

Take `CC(C)OC(=O)[C@H](C)N[P@@](=O)(OC[C@@]1(C)O[C@@H](n2cc(F)c(N)nc2=O)C[C@@H]1O[P@](=O)(N[C@@H](C)C(=O)OC(C)C)Oc1ccccc1)Oc1ccccc1`: the growth with SR leukemia was 124%; in the experiment on RPMI-8226 leukemia, 105%; in the experiment on OVCAR-8 ovarian, 79.4%; in the experiment with OVCAR-5 ovarian it was 110%; with OVCAR-4 ovarian, 112%; with IGROV1 ovarian, 94.4%. Also, the results for the growth in the experiment on OVCAR-3 ovarian, in the experiment on HS 578T breast and with NCI/ADR-RES ovarian were 102%, 85.6% and 103%, respectively.

Consider `Cc1c(Cc2ccccc2)c(=O)oc2c(C)c(OCC(=O)n3nc(C#N)cc3N)ccc12`, for which the growth in the experiment on SR leukemia is 90.3%; in the experiment with RPMI-8226 leukemia it was 100%; with OVCAR-8 ovarian, 102%; with OVCAR-5 ovarian, 104%; with OVCAR-4 ovarian, 93%; with SK-OV-3 ovarian it was 93.8%. Further, the growth in the experiment on OVCAR-3 ovarian was 104%; with HS 578T breast it was 99.2%; in the experiment with NCI/ADR-RES ovarian it was 102%.

As for `C=C(C)[C@@H]1CC[C@]2(COC(=O)c3ccccc3C(=O)O)CC[C@]3(C)[C@H](CC[C@@H]4[C@@]5(C)CCCNC(C)(C)[C@@H]5CC[C@]43C)[C@@H]12`, the growth with SR leukemia was 6.59% (active); with RPMI-8226 leukemia it was 23.3%; with OVCAR-8 ovarian, 70.5%; in the experiment on OVCAR-5 ovarian, 90%; in the experiment on OVCAR-4 ovarian it was 57.3%; in the experiment with IGROV1 ovarian, 54.5%. The growth in the experiment with OVCAR-3 ovarian is 68%; in the experiment on HS 578T breast, 78.5%; in the experiment on NCI/ADR-RES ovarian, 89.7%.

Take `C[C@]12C=CC(=O)C=C1[C@@H](F)C[C@@H]1[C@@H]2[C@@H](O)C[C@@]2(C)[C@H]1CC[C@]2(O)C(=O)CO`: the growth was 106% with SR leukemia; 72.7% in the experiment on RPMI-8226 leukemia; 83.9% in the experiment on OVCAR-8 ovarian; 77.2% with OVCAR-5 ovarian; 106% with OVCAR-4 ovarian; 71.3% in the experiment on SK-OV-3 ovarian. Also, the growth with OVCAR-3 ovarian is 96.3%; in the experiment on NCI/ADR-RES ovarian, 91.5%.

Regarding `O=C(CCC(=O)N(CCO)CCO)N(CCO)CCO`, the growth was 89.8% in the experiment with SR leukemia; 101% in the experiment on RPMI-8226 leukemia; 103% in the experiment on OVCAR-8 ovarian; 105% in the experiment with OVCAR-5 ovarian; 105% in the experiment with OVCAR-4 ovarian; 99% in the experiment on SK-OV-3 ovarian. Also, the values for the growth in the experiment with OVCAR-3 ovarian and with NCI/ADR-RES ovarian were 97.5% and 108%, respectively.

In the case of `COc1ccc(/C(=C(\c2ccccc2)[N+](=O)[O-])c2ccc(OCCN3CCCC3)cc2)cc1`, the growth was 21.8% in the experiment with SR leukemia; 37% in the experiment with RPMI-8226 leukemia; 92.6% with OVCAR-8 ovarian; 75.3% with OVCAR-5 ovarian; 81.8% with OVCAR-4 ovarian; 99% in the experiment with SK-OV-3 ovarian. The growth in the experiment on OVCAR-3 ovarian was 100%; in the experiment on NCI/ADR-RES ovarian, 84.3%.

Turning to `CC[N+](C)(C)N`, the growth was 93.8% in the experiment with SR leukemia; 101% in the experiment with RPMI-8226 leukemia; 98.3% in the experiment on OVCAR-8 ovarian; 111% in the experiment on OVCAR-5 ovarian; 102% in the experiment with OVCAR-4 ovarian; 109% with SK-OV-3 ovarian. In addition, the growth in the experiment with OVCAR-3 ovarian was 114%; in the experiment on HS 578T breast, 108%; in the experiment on NCI/ADR-RES ovarian, 109%.

Regarding `CC(=O)N(N=O)c1ccc([N+](=O)[O-])cc1Cl`, the growth in the experiment on SR leukemia is 63.1%; with RPMI-8226 leukemia, 17.2%; with OVCAR-8 ovarian it was 66.1%; with OVCAR-5 ovarian, 88.5%; in the experiment on OVCAR-4 ovarian, 55.5%; with SK-OV-3 ovarian it was 66.9%. Further, the growth with OVCAR-3 ovarian is 44.5%; in the experiment with NCI/ADR-RES ovarian, 64.5%.

In the case of `O=C1OC(c2ccc(-c3ccccc3)cc2)=C/C1=C/c1c2ccccc2cc2ccccc12`, the growth in the experiment on SR leukemia was 81.2%; with RPMI-8226 leukemia, 85.3%; in the experiment on OVCAR-8 ovarian, 97.6%; with OVCAR-5 ovarian, 83.7%; with OVCAR-4 ovarian it was 95.7%; in the experiment on SK-OV-3 ovarian, 96%. The values for the growth in the experiment with OVCAR-3 ovarian, with HS 578T breast and in the experiment on NCI/ADR-RES ovarian were 97.9%, 89.8% and 96.5%, respectively.

`CC(=O)NNC(=O)c1sc(NC(C)=O)nc1C`: the growth in the experiment on SR leukemia is 87.4%; in the experiment on RPMI-8226 leukemia, 105%; with OVCAR-8 ovarian it was 95.6%; with OVCAR-5 ovarian, 97%; with OVCAR-4 ovarian, 122%; in the experiment on SK-OV-3 ovarian, 92.6%. In addition, the growth in the experiment with OVCAR-3 ovarian is 103%; in the experiment with HS 578T breast, 74.9%; with NCI/ADR-RES ovarian, 104%.

Take `S=C(N/N=C/c1cc(Cl)cc(Cl)c1)NC12CC3CC(CC(C3)C1)C2`: the growth with SR leukemia is 20%; in the experiment on RPMI-8226 leukemia, 73.8%; in the experiment on OVCAR-8 ovarian it was 56.8%; in the experiment on OVCAR-5 ovarian, 85.7%; in the experiment with OVCAR-4 ovarian it was 23.4%; in the experiment on SK-OV-3 ovarian, 66.7%. Besides, the growth in the experiment with OVCAR-3 ovarian is 58.2%; in the experiment with NCI/ADR-RES ovarian, 77%.

As to `COCn1c(C(=O)OC)cc2oc(/C=C3/SC(=S)N(N)C3=O)cc21`, the growth with SR leukemia is 45.7%; with RPMI-8226 leukemia, 79.2%; in the experiment on OVCAR-8 ovarian it was 98%; in the experiment with OVCAR-5 ovarian, 108%; in the experiment with OVCAR-4 ovarian it was 97.2%; in the experiment on SK-OV-3 ovarian it was 89.6%. In addition, the growth in the experiment on OVCAR-3 ovarian is 81.1%; with HS 578T breast, 55.8%; in the experiment on NCI/ADR-RES ovarian, 112%.
